Hits are enriched below; roughly 11% of the tested compounds scored in any of these assays.
HTT ATP protect: qHTS Multiplex Assay to Identify Dual Action Probes in a Cell Model of Huntington: Cytoprotection (ATP) | PC12 HTT-Q103 induced, cytoprotection, ATP luminescence, 40 h | AID 1471, 2008 | Potency, µM (top dose mostly 56.4 µM), for the others: cytoprotection (ATP increase), most hits filed as activators | 230,000 tested, 0.14% active; also: potency is read from the fitted curve at half-maximal effect; % of control where 0% means no effect; nearly all actives have a fitted effect of over 45% in size
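Cells were plated at 1500 per well in phenol red-free DMEM with 5% equine and 5% calf serum. Tebufenozide (100 nM final) and compounds were added, then ATPlite reagent, and luminescence was read.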
CBFb-RUNX1 inh: qHTS Assay for Compounds Blocking the Interaction Between CBF-beta and RUNX1 for the Treatment of Acute Myeloid Leukemia | Runt-related transcription factor 1 (Homo sapiens) + Core-binding factor subunit beta … | AlphaScreen CBFb-His/RUNX1-biotin binding, biochemical | Potency, µM (highest dose often 59.8 µM), without a hit: at the highest dose activity, negative = inhibition, usual class: inhibitors | 230,000 tested, under 10 active | AID 1477, 2009; also: % of control where 0% means no effect
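Room-temperature protein-protein interaction test with 30 nM each of His-tagged CBF-beta and biotinylated RUNX1, 15 min with compound, then 90 min with nickel plus streptavidin beads. Signal read in AlphaScreen mode.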
HttQ103 aggreg: qHTS Multiplex Assay to Identify Dual Action Probes in a Cell Model of Huntington: Aggregate Formation (GFP); PC12 HttQ103-GFP aggregates, Acumen cytometry, 40 h; Potency, µM (top dose mostly 46.1 µM), without a hit: at the highest dose activity change, negative = inhibition, most hits filed as inhibitors; 220,000 tested, 1.1% active; AID 1688, 2009; also: potency is read from the fitted curve at half-maximal effect; % is scaled to controls: 0 for no effect and ±100 for the full control effect; nearly all actives have a fitted effect of over 60% in size
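Aggregate formation scored by laser-scanning cytometer (488 excitation, 500–530 emission) in lysed PC12 cells expressing Q103-GFP after 100 nM tebufenozide induction; library tested in dose series, with ATPLite reagent added in the multiplex.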
HPGD block: qHTS Assay for Inhibitors of HPGD (15-Hydroxyprostaglandin Dehydrogenase); purified HPGD, NADH fluorescence kinetic, PGE2 substrate; Potency, µM, for inactives: at the top dose activity change, negative = inhibition, hits mostly inhibitors; 150,000 tested, 4.3% active; active = well fitted inhibition curve with a large enough effect, not every such curve was filed as active; inconclusive = small, poorly fitted or top-dose-only effect, or another doubt; inactive = no such curve, though single readings can be large or run the other way; also: potency is read from the fitted curve at half-maximal effect; % is scaled to controls: 0 for no effect and ±100 for the full control effect
Target sequence (P15428 whole entry, looked up): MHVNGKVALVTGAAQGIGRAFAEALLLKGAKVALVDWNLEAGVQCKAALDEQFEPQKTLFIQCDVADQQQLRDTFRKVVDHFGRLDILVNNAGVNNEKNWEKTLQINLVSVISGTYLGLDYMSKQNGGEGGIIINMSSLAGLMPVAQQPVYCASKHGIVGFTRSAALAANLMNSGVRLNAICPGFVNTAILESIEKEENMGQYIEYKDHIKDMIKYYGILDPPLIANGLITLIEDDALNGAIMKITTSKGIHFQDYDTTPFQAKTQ
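20 nM HPGD preincubated 15 min at room temperature with compound in 50 mM Tris-HCl pH 8, 0.01% Tween 20. Started with 1 mM NAD+ and 30 uM prostaglandin E2; NADH fluorescence (360/450 nm) read 5 times over 30-s intervals, last minus first.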
PNC assembly inh: High Content Assay for Compounds that inhibit the Assembly of the Perinucleolar Compartment; 140,000 tested, 3.1% active; PC3M PTB-GFP, PNC prevalence imaging, 16 h; hits give low values; activity change (PNC), negative = inhibition, % at 10 µM;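 active = readout at or below -70, meaning at least 70% loss of cells showing the perinucleolar compartment, a nuclear body marking cancer cells; inconclusive = readout between -30 and a set limit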;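 also: plate controls were DMSO wells for no effect and camptothecin positive control wells for full effect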
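Read-out is percentage of cells bearing a perinucleolar compartment, from automated 20x imaging of fixed, Hoechst-stained PC3M PTB-GFP cells. Cells were seeded 4 h, then exposed 16 h to compound (23 nl of library stock) in duplicate plates.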
ALDH1A1 inh: qHTS Assay for Inhibitors of Aldehyde Dehydrogenase 1 (ALDH1A1); Aldehyde dehydrogenase 1A1 (Homo sapiens), P00352; Purified ALDH1A1, NADH fluorescence, propionaldehyde substrate; Potency, µM (highest dose often 75.3 µM), for inactives: top-dose activity, negative = inhibition, most hits filed as inhibitors; 220,000 tested, 7.3% active; AID 1030, 2008; active = well fitted inhibition curve with a large enough effect, not every such curve was filed as active; inconclusive = small, poorly fitted or top-dose-only effect, or another doubt; inactive = no such curve, though single readings can be large or run the other way;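 also: potency is read from the fitted curve at half-maximal effect; plate controls were no enzyme wells and a reference inhibitor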
Target sequence (P00352 whole entry, looked up): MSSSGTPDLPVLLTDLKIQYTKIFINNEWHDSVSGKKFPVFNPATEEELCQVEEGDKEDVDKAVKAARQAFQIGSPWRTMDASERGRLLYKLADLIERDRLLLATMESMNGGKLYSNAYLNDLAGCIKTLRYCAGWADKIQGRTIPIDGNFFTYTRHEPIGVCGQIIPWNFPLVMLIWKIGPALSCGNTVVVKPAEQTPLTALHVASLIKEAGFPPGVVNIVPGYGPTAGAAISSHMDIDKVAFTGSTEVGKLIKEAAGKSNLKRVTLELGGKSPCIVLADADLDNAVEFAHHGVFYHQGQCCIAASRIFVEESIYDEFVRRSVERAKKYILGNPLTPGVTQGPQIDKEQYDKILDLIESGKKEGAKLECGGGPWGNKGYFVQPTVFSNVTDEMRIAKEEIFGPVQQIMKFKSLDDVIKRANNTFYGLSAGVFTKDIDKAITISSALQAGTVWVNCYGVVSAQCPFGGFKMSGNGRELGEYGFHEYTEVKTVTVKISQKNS
The depositor's hits bear a star; ? = inconclusive; / = not tested or not shown; [ ] = another dose, or the depositor's remark. Unless noted, calls follow the shape of the dose curve; as a rule, active = well fitted curve in the direction sought with a large enough effect; inconclusive = small, poorly fitted or top-dose-only effect, or another doubt; inactive = no such curve, though single readings can be large; an effect the other way counts as inactive or inconclusive.

SMILES | HTT ATP protect | CBFb-RUNX1 inh | HttQ103 aggreg | HPGD block | PNC assembly inh | ALDH1A1 inh
CN(Cc1cccc2ccccc12)Cc1cccc2ccccc12 | 8.8%[10 µM] | / | / | -4.7% | / | 9.9%[13.5 µM]
Cc1nnc2sc(SCc3ccc(Br)cc3)nn2c1=O | 18.3% | 8.7% | -9.4% | / | / | 0.9%
COc1cccc(Nc2ncc3nc(-c4cccs4)c(=O)n(C[C@H]4CCCO4)c3n2)c1 | 1.2% | / | / | / | / | -0.9%
Clc1ccc(Nc2ncnc3c2cnn3-c2ccccc2)cc1 | -5.5% | 10.9% | 3.55µM* | -17.4% | 27.2 | -15.4%
CCOC(=O)c1c(NC(=O)c2ccoc2C)sc2c1CCC2 | -1.7% | 8.8% | 19.4% | ? | 24.6 | ?
COc1ccccc1CNC(=O)c1n[nH]c2ccccc12 | 0.6%[10 µM] | 20.5% | -1.2%[9.22 µM] | / | / | ?
C=CCn1c(SCC(=O)c2ccc(Cl)s2)nc2ccccc2c1=O | 4.7% | 1.1% | -1.6% | -13.0% | 22.9 | 13.2%
Clc1ccc(CSc2ncnc3c2ncn3[C@@H]2CCCCO2)cc1 | -7.9%[10 µM] | / | / | -14.1% | / | 3.3%[13.5 µM]
CCOc1ccccc1-n1c(=O)c2ccccc2c2ccccc2c1=O | 23.4%[10 µM] | -2.6% | 5.9% | 1.0% | -0.7 | 6.0%
Cc1cccc(NC(=O)COc2cccc3c2CCN(C)C3=O)c1C | -22.4% | 1.1% | -15.7% | / | / | ?
Clc1ccc(Cc2nn3c(Cn4nnc5ccccc54)nnc3s2)cc1 | -6.3%[0.074 µM] | -5.7% | -19.7% | 22.4µM* | ? | 22.4µM*
O=C(c1ccccc1)N1CCCCC(S(=O)(=O)c2ccc3ccccc3c2)C1=O (configuration not stated) | -3.4% | 1.5% | -0.7% | -5.4% | 7.6 | 10µM*
O=C(CSc1nnc(CNc2ccccc2)o1)N1CCCc2ccccc21 | -12.4%[10 µM] | -10.2% | -22.9% | -5.2% | ? | 8.91µM*
Cc1ccc2c(CN3CCCc4ccccc43)cc(=O)oc2c1C | -24.2% | 5.9% | -6.7% | -13.6% | ? | 15.8µM*
CCCCCOP(=O)(c1ccccc1)c1ccccc1 | -0.7%[10 µM] | 5.2% | -14.3% | -4.3% | -108.0* | 13.2%
Cc1[nH]c2ccccc2c1/C=N/NC(=O)C1CC1(c1ccccc1)c1ccccc1 (configuration not stated) | 8.5%[10 µM] | -24.4% | 12.6µM* | -6.6% | -110.0* | -1.6%
O=C(NN1CCOCC1)NC12CC3CC(CC(C3)C1)C2 | 18.6%[10 µM] | -0.9% | 3.2%[9.22 µM] | / | / | /
COc1ccc(/C=C(\C#N)C(=O)OCC(=O)NC2CC2)cc1 | -32.5% | -3.8% | 6.0% | / | / | 20µM*
c1ccc2c(N3CCOCC3)nc(-c3ccoc3)nc2c1 | -8.9% | / | / | / | / | ?
CN(c1ccccc1C(=O)Nc1ccccc1C(=O)NCc1ccco1)S(C)(=O)=O | -5.9% | 1.7% | -8.5% | -11.8% | -116.6* | -2.3%
COc1cccc2cc(C(=O)C3=C(O)C(=O)N(Cc4ccco4)C3c3cccnc3)oc12 (configuration not stated) | 16.4% | 8.5% | 6.2% | -2.0% | -22.5 | 5.62µM*
Cc1ccccc1-n1c(SC2CCOC2=O)nnc1-c1ccncc1 (configuration not stated) | 4.7%[10 µM] | 0.1% | 14.8% | / | / | -3.2%
CCC(CC)n1[nH]c(=O)c2c(C)cc(C)nc21 | 2.9%[10 µM] | 8.6% | -5.5% | -6.3% | -81.8* | -9.1%
COc1ccc(N2C(=O)CC(Nc3ccc(C)cc3)C2=O)cc1 (configuration not stated) | 1.9% | 1.3% | 7.9%[9.22 µM] | -10.9% | 12.9 | -2.7%
Cc1ccsc1C(=O)OCC(=O)NCc1ccc2c(c1)OCO2 | -19.3%[10 µM] | -6.1% | 1.5% | 12.6µM* | 3.6 | -2.7%
SMILES | HTT ATP protect | CBFb-RUNX1 inh | HttQ103 aggreg | HPGD block | PNC assembly inh | ALDH1A1 inh
COc1ccc(-c2nnc3sc(C(C)N4C(=O)c5ccccc5C4=O)nn23)cc1 (configuration not stated) | -6.2%[10 µM] | 4.5% | -22.5% | 7.08µM* | -18.4 | -1.6%
Cc1ccc2nc(NC(=O)CSc3nc4c(c(=O)n3C)SC(C)C4)sc2c1 (configuration not stated) | 29.1% | -21.9% | ? | ? | -2.6 | 14.1µM*
CC(C)OC(=O)c1nnn(-c2nonc2N)c1CN1CCc2ccccc2C1 | -12.8% | 1.4% | -8.3% | -9.8% | 2.0 | ?
N=c1ccn2c(n1)O[C@@H]1[C@@H](O)[C@H](CO)O[C@H]12 | -35.2%[1.9 µM] | / | / | / | / | /
CC(C)c1ccc(NC(=O)Cc2cn(C)c3ccccc23)cc1 | -74.5% | -5.3% | -18.5% | / | / | ?
Cc1sccc1/C=N/NC(=O)c1cccc2ccccc12 | / | 2.1% | -6.0% | -6.8% | -103.7* | 4.6%
O=C1c2ccccc2C(=O)c2c(NC3CCCCC3)ccc(Nc3ccc(S(=O)(=O)O)cc3)c21 | -4.3%[10 µM] | / | / | -17.1% | / | 2.3%[13.5 µM]
COc1ccccc1CN(CC(=O)NCC1CCCO1)C(=O)CNS(=O)(=O)c1ccc(C)cc1 (configuration not stated) | -3.3% | 0.5% | 8.1% | 0.9% | 20.7 | 12.6µM*
CC(C)OC(=O)c1ccc(NC(=O)c2cncc(Br)c2)cc1 | 3.0% | 1.3% | -10.7% | / | / | 17.8µM*
COc1cc([N+](=O)[O-])ccc1NC(=O)CSc1nc2ccccc2n1-c1ccccc1 | -25.0%[10 µM] | -20.9% | 14.9% | -8.9% | 36.6 | 10µM*
O=C(OCc1nnc(-c2ccccc2)o1)C1CC(=O)N(Cc2ccco2)C1 (configuration not stated) | -17.2% | 2.2% | 12.1% | / | / | 15µM*
Cn1nnc(NC(=S)NC(=O)Cc2ccccc2)n1 | -5.3% | -0.1% | 26.3% | / | / | ?
CCC(CC)C(=O)Nc1ccc(Nc2ccccc2)cc1 | -18.1%[0.074 µM] | -8.3% | -2.1% | -12.8% | -16.8 | -5.4%
CC(=O)c1ccc(Sc2nnnn2-c2ccccc2)c([N+](=O)[O-])c1 | 6.4%[10 µM] | -1.6% | 12.4% | -16.0% | -6.2 | 15.8µM*
O=C1CCC(=O)N1CO | -36.1% | / | 8.7% | / | / | /
Cc1cc(C)c2cc(CN(Cc3nnnn3C3CCCCC3)CC3CCCO3)c(=O)[nH]c2c1 (configuration not stated) | -2.9% | -1.8% | -4.0% | -3.4% | 35.8 | 4.47µM*
Cc1cc2c(cc1C)-c1nnnn1C(C)(C)C2 | 18.1%[10 µM] | 1.4% | 3.5% | -4.3% | 11.9 | 7.08µM*
CCc1ccc(-c2csc(-c3c[nH]c4ccccc34)n2)cc1 | -34.3%[10 µM] | -11.6% | 8.3% | ? | 10.9 | -3.0%
CCOC(=O)c1sc(N)c(C(=O)OCC)c1COC(=O)C1CC(=O)N(Cc2ccco2)C1 (configuration not stated) | -2.0%[10 µM] | 5.2% | ? | -20.9% | 41.1 | 20µM*
